Test results published in PubChem BioAssay.
Calls of active or inactive are those of the source.

Key:
[1] = binders of probe aFSTL3 on microarray, primary screen, stem cell growth factor project, biochemical, small-molecule microarray, fluorescence 635/667 (AID 1064); conditions: higher = more signal;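 note: measures binding of the biotinylated anti-FSTL3 antibody to printed compounds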
[2] = binders from COS7 lysate, DM2A8 probe, primary screen, torsin A project, cell lysate, small-molecule microarray, fluorescence 635/667 (AID 1065); conditions: higher = more signal, COS7 lysate expressing mutant human TOR1A
[3] = binders of probe aFGF2 on microarray, primary screen, stem cell growth factor project, biochemical, small-molecule microarray, fluorescence 635/667 (AID 1067); conditions: higher = more signal;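 note: measures binding of biotinylated aFGF2 protein to printed compounds on slides; z-score merges feature fluorescence and signal-to-noise across triplicate slides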
[4] = binders of probe aFGF10 on microarray, primary screen, stem cell growth factor project, biochemical, small-molecule microarray, fluorescence 635/667 (AID 1071); conditions: higher = more signal;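 note: score merges 667 nm spot intensity and signal to noise from triplicate slides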
[5] = target: Neurogenic locus notch homolog protein 2 (Homo sapiens) (UniProt Q04721); test: Notch2 binders on small-molecule microarrays, primary screen, biochemical, small-molecule microarray, 635 nm fluorescence, stem cell growth factors (AID 1073); conditions: Notch2 binding, higher = more signal
[6] = target: Pro-neuregulin-1, membrane-bound isoform (Homo sapiens) (UniProt Q02297); test: NRG1 binders on small-molecule microarrays, primary screen, psychiatric disease protein project, biochemical, small-molecule microarray, fluorescence 635/667 (AID 1075); conditions: NRG1 binding, 635 nm fluorescence, higher = more signal;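 note: score combines 667 nm spot fluorescence with signal to noise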
[7] = system: Neuregulin-1 EGF-like domain; test: binders of neuregulin-1 EGF-like domain, primary screen, biochemical, small-molecule microarray, 635 nm fluorescence (AID 1081); conditions: small-molecule microarray binding, higher = more signal;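 note: binding of the protein to compounds printed on small-molecule microarray slides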
[8] = FRG1 promoter luciferase signal modulators, primary screen, FRG1 inhibition for FSHD, cell-based, C2C12 myotubes, firefly/Renilla luciferase, luminescence (AID 1084); conditions: higher = more signal, called active from +8 up or from −8 down
[9] = binders of probe aFST on microarray, primary screen, stem cell growth factor project, biochemical, small-molecule microarray, fluorescence 635/667 (AID 1086); conditions: higher = more signal;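 note: score merges 667 nm fluorescence with signal-to-noise of each printed compound spot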
[10] = binders of probe aHhip on microarray, primary screen, stem cell growth factor project, biochemical, small-molecule microarray, fluorescence 635/667 (AID 1087); conditions: higher = more signal;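 note: score merges spot fluorescence at 667nm with spot signal to noise ratio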
[11] = system: PRMT1 (protein arginine N-methyltransferase 1); test: PRMT1 binders on small-molecule microarrays, primary screen, biochemical, small-molecule microarray, 635 nm fluorescence (AID 1088); conditions: small-molecule microarray binding, higher = more signal;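 note: binding of Prmt1 protein to compounds spotted on small-molecule microarray slides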
[12] = yeast growth modulation, basal conditions, primary screen, YJM789 clinical isolate, OD600, 24 h (AID 1089);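 note: growth of clinical yeast isolate S. cerevisiae YJM 789 seeded 1000 cells per well; test concentration not given here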; conditions: S. cerevisiae YJM789 growth, higher = more signal, called active from +8 up or from −8 down
[13] = fission yeast growth modulation, primary screen, strain 972, OD600, 24 h, no modulator (AID 1090);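 note: basal condition with compound alone and no growth modifier present; test concentration not given here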; conditions: S. pombe 972 growth, higher = more signal, called active from +8 up or from −8 down
[14] = S. cerevisiae growth modulation with rapamycin, primary screen, strain BY4716, OD600, 96 h (AID 1091); conditions: higher = more signal, called active from +8 up or from −8 down; note: test concentration not given here
[15] = target: Torsin-1A-interacting protein 2 (Homo sapiens) (UniProt Q8NFQ8); test: LULL1 binders on small-molecule microarray, primary screen, cell lysate, human LULL1 lysate, 635/667 nm fluorescence (AID 1092); conditions: hLULL1 lysate binding, 635 nm fluorescence, higher = more signal;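 note: probe is lysate of COS7 cells overexpressing human LULL1; score merges per-feature 667 nm fluorescence with signal-to-noise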
[16] = E. coli growth modulation, two-sided OD650, primary screen, E. coli filamentation project, strain DRC41, 24 h (AID 1093); conditions: OD650, 24 h, higher = more signal, called active from +8 up or from −8 down;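 note: MC1000 strain lacking acrAB efflux and sulA so SOS filamentation is blocked; test concentration not given here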
[17] = small-molecule microarray binders of probe aLefty2, primary screen, biochemical, biotinylated probe, 635/667 nm fluorescence (AID 1094); conditions: higher = more signal;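 note: score merges spot fluorescence near 667 nm with spot signal-to-noise ratio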
[18] = system: Noggin (protein binding on small-molecule microarray); test: Noggin binders on small-molecule microarray, primary screen, biochemical, 635/667 nm fluorescence (AID 1095); conditions: 635 nm fluorescence, higher = more signal;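 note: score merges 667 nm feature fluorescence with signal to noise over triplicate slides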
[19] = target: Neurogenic locus notch homolog protein 3 (Homo sapiens) (UniProt Q9UM47); test: NOTCH3 binders on small-molecule microarray, primary screen, biochemical, 635/667 nm fluorescence (AID 1096); conditions: NOTCH3 binding, 635 nm fluorescence, higher = more signal
[20] = small-molecule microarray binders of probe aEGFR, primary screen, biochemical, biotinylated probe, 635/667 nm fluorescence (AID 1097); conditions: higher = more signal;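 note: probe is a biotinylated anti-EGFR antibody binding compounds printed on slides; score combines fluorescence near 667 nm and signal to noise of each spot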

Neurogenic locus notch homolog protein 2 (Homo sapiens), sequence (Q04721 whole entry, looked up, canonical isoform): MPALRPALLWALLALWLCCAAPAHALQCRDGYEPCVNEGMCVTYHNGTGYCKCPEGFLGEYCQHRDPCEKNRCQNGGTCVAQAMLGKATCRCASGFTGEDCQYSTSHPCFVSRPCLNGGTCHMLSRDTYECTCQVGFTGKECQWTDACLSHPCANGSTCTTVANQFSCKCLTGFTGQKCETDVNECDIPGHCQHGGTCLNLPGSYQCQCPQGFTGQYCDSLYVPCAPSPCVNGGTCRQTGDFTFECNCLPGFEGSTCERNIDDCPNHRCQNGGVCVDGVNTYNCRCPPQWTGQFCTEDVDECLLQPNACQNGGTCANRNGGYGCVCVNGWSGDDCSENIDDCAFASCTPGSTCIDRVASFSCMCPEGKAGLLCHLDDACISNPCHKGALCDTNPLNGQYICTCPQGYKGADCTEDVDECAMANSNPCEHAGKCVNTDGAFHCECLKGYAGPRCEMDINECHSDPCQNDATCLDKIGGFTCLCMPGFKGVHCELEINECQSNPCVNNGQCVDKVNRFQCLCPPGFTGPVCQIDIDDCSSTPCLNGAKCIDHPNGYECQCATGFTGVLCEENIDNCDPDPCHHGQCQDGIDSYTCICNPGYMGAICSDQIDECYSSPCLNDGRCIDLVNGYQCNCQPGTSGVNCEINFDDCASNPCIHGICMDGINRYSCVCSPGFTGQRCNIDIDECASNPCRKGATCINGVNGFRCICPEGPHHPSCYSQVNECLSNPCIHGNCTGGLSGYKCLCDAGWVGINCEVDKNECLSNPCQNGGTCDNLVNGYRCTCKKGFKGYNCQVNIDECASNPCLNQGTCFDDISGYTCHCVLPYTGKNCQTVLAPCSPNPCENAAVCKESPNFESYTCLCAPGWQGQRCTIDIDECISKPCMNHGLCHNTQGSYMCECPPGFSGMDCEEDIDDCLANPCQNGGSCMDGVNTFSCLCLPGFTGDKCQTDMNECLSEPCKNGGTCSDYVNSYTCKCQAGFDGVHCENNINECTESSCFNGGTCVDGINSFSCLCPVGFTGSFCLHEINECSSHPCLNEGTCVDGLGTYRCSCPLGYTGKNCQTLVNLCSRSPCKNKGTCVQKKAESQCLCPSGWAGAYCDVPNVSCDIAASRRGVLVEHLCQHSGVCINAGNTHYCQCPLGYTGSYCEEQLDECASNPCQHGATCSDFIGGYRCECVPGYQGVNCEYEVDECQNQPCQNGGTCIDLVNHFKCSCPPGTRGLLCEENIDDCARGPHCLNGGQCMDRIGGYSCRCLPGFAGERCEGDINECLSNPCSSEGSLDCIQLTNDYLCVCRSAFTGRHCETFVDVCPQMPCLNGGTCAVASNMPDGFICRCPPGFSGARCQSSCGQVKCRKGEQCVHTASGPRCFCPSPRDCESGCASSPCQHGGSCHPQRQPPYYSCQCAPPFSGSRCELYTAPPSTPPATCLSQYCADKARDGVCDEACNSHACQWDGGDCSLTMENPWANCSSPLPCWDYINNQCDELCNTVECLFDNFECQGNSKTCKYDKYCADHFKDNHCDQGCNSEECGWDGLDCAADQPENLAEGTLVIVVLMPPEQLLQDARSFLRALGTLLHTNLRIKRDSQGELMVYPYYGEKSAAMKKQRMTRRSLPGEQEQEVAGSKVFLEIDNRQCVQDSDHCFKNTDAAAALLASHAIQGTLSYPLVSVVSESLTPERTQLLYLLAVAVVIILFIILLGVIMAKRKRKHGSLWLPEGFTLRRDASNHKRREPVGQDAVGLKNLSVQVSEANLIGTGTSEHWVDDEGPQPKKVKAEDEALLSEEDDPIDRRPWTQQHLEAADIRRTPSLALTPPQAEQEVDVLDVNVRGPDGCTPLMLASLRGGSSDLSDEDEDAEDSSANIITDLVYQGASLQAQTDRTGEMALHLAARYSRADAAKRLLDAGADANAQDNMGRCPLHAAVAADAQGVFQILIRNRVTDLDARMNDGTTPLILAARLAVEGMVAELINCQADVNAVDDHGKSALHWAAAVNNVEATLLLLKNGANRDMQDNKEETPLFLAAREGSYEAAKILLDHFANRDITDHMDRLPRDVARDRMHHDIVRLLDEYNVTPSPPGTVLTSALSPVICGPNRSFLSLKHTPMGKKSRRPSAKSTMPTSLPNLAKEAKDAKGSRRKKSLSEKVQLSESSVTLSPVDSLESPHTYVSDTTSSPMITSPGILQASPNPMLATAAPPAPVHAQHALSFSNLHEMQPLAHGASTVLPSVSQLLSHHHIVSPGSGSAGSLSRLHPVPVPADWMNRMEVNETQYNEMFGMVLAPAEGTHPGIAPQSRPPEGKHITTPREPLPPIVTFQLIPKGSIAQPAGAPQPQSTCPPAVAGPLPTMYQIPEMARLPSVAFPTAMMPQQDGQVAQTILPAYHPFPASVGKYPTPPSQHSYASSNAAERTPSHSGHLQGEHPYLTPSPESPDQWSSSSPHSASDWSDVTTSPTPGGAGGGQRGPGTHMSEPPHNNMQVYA
Pro-neuregulin-1, membrane-bound isoform (Homo sapiens), sequence (Q02297 whole entry, looked up, the tested form may be a part, canonical isoform): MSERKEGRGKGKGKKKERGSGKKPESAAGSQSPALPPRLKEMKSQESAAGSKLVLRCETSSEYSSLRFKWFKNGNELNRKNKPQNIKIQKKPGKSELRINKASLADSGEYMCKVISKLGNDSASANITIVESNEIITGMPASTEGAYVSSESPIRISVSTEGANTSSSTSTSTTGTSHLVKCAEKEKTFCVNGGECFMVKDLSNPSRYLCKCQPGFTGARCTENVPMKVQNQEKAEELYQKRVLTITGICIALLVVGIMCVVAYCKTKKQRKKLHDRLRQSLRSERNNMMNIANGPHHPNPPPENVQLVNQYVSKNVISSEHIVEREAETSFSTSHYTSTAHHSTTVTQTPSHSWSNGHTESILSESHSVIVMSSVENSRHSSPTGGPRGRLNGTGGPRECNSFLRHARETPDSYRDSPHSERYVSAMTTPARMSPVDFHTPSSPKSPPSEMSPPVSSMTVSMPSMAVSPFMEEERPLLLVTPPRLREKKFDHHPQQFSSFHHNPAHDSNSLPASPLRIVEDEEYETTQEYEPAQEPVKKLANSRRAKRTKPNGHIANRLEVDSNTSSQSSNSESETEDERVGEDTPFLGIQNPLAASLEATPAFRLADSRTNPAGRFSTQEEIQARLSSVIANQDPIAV
Torsin-1A-interacting protein 2 (Homo sapiens), sequence (Q8NFQ8 whole entry, looked up): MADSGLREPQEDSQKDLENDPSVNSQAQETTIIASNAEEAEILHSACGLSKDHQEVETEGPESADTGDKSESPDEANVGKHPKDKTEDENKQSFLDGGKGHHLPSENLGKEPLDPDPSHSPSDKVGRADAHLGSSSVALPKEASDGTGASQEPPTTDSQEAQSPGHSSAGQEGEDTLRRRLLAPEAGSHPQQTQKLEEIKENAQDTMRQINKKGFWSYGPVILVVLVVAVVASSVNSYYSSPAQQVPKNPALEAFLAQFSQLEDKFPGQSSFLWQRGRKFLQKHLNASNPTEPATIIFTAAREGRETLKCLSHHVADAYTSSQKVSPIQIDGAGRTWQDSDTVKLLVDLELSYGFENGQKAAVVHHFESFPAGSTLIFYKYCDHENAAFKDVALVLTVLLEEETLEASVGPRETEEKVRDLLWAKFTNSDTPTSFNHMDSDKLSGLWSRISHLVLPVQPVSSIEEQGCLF

| SMILES | composite z-score [1] | composite z-score [2] | composite z-score [3] | composite z-score [4] | composite z-score [5] | composite z-score [6] | composite z-score [7] | z-score [8] | composite z-score [9] | composite z-score [10] | composite z-score [11] | z-score [12] | z-score [13] | z-score [14] | composite z-score [15] | z-score [16] | composite z-score [17] | composite z-score [18] | composite z-score [19] | composite z-score [20] |
| --- | --- | --- | --- | --- | --- | --- | --- | --- | --- | --- | --- | --- | --- | --- | --- | --- | --- | --- | --- | --- |
| CC(C)OC(=O)C=C1C[C@@H](c2ccc(C(F)(F)F)cc2)O[C@@H](c2ccc(C(F)(F)F)cc2)O1 | -0.187 | 1.92 | -0.0288 | 0.891 | -0.316 | 1.08 | 1 | 0.337 (inactive) | 0.0006 | -0.214 | 1.16 | -1.84 (inactive) | -7.12 (inactive) | -1.52 (inactive) | 2.66 | 0.374 (inactive) | -0.241 | 0.105 | 0.324 | -0.195 |
| COCCCNC(=O)[C@]1(CCS(=O)(=O)c2ccccc2)N=C(c2ccc(OCCCO)cc2)O[C@@H]1c1ccccc1N=[N+]=[N-] | 1.42 | 0.769 | 0.263 | 1.11 | 0.984 | 0.977 | 1.01 | 4.31 (inactive) | 1.98 | -0.202 | 1.38 | 0.371 (inactive) | 0.61 (inactive) | 3.42 (inactive) | 2.93 | 0.464 (inactive) | 0.106 | -0.122 | 0.349 | 0.287 |
| NC(N)=NCCCn1cc(CNC(=O)[C@@H](N)Cc2ccccc2)nn1 | 0.236 | 0.236 | 0.0263 | -0.0436 | -0.0857 | 1.28 | 1.49 | 1.28 (inactive) | 0.044 | 0.0053 | 0.605 | 0.567 (inactive) | -0.627 (inactive) | -0.933 (inactive) | 1.14 | -1.08 (inactive) | 0.0616 | 0.743 | 0.179 | 0.0221 |
| COC(=O)c1c2oc(c1C(=O)OC)C(=O)N(C)Cc1cn(nn1)C[C@H](Cc1ccccc1)NC(=O)N[C@H](CO)CC2 | -0.239 | -0.705 | -0.174 | -0.248 | -0.867 | -0.638 | -0.717 | -0.161 (inactive) | -0.276 | 0.0854 | -0.929 | 1.23 (inactive) | 0.914 (inactive) | 0.556 (inactive) | -0.609 | -0.666 (inactive) | -0.174 | -0.244 | 0.15 | -0.154 |
| CC(=O)c1ccc(C(O)C2C=CC3C(=O)N(c4ccccc4)C(=O)C3N2Nc2ccc(C#N)cc2)cc1 (stereo not given) | 0.0415 | 0.233 | -0.122 | -0.0474 | 0.833 | 1.5 | 0.609 | -0.0141 (inactive) | 0.766 | -0.0645 | 0.155 | -0.623 (inactive) | 1.04 (inactive) | 2.05 (inactive) | 3.76 | -0.963 (inactive) | -0.103 | -0.442 | 0.352 | 0.0753 |
| CC(C)(C)OC(=O)CC[C@]1(C(=O)NCc2ccccc2)N=C(c2ccc(OCCCO)cc2)O[C@H]1c1ccccc1CN=[N+]=[N-] | -0.0386 | 0.357 | 0.119 | 0.618 | 1.55 | 1.22 | 1.31 | -2.07 (inactive) | 1.48 | -0.0296 | 1.54 | 0.133 (inactive) | 0.0256 (inactive) | 0.176 (inactive) | 3.46 | 0.868 (inactive) | 0.214 | 1.2 | 1.05 | 0.134 |
| COC(=O)c1c(CC[C@@H](CO)NC(=O)N2CCC[C@H]2Cn2cc(Cc3ccccc3)nn2)oc(C(C)=O)c1C(=O)OC | -0.506 | 0.268 | -0.0759 | 0.325 | 0.0554 | 0.638 | 1.12 | 0.0223 (inactive) | 0.22 | 0.2 | 1.28 | 0.102 (inactive) | -0.279 (inactive) | -1.45 (inactive) | 3.14 | -0.0178 (inactive) | -0.147 | 0.387 | 0.524 | -0.111 |
| O=C(NCC(F)(F)F)[C@@H]1c2ccccc2C(=O)N(Cc2cc(F)cc(C(F)(F)F)c2)[C@H]1c1ccc(CO)cc1 | 0.148 | -0.823 | -0.0996 | -0.762 | -1 | -0.381 | 1.06 | -0.0411 (inactive) | -0.317 | -0.218 | -0.264 | 0.0042 (inactive) | -0.793 (inactive) | 0.29 (inactive) | 2.29 | 0.463 (inactive) | -0.0998 | -1.08 | -1.13 | -0.278 |
| COC(=O)[C@@]1(Cc2ccccc2)[C@H]2c3cc(C(=O)N(C)C)n(CCc4ccc(O)c(OC)c4)c3C[C@H]2CN1C(=O)c1ccccc1 | 0.514 | 0.283 | 0.356 | 0.557 | 0.749 | 0.258 | 0.781 | 0.96 (inactive) | 1.34 | 2.09 | -0.26 | 0.031 (inactive) | -0.0531 (inactive) | 0.409 (inactive) | 0.47 | -0.452 (inactive) | 0.425 | 0.374 | 0.489 | 0.992 |
| C=CCOC(=O)[C@H]1[C@@H]2C(=O)O[C@@H](c3ccccc3)[C@@H](c3ccccc3)N2[C@@H](c2ccc(OCCOC(=O)[C@@H]3C[C@@H]4C(=O)N5CCC[C@H]5C(=O)N4[C@@H]3c3ccc(O)cc3)cc2)[C@]12C(=O)Nc1ccc(I)cc12 | 0.011 | -0.123 | -0.201 | 0.126 | 0.344 | 0.929 | 0.718 | 0.308 (inactive) | -0.0935 | -0.367 | 1.42 | 0.882 (inactive) | 0.25 (inactive) | 2.77 (inactive) | 1.03 | -0.333 (inactive) | -0.138 | 0.674 | 0.169 | -0.194 |
